From PubChem BioAssay
The list is not random: actives were taken first. Their share in the collection is about 8.2%.
ELG1 repair inh = ELG1-dependent DNA repair inhibition; Potency, µM (doses to about 46.1 µM), usual class: inhibitors; HEK293T ELG1-luciferase reporter, luminescence, 16 h; DNA damage induced by 5-fluorouridine; 330,000 tested, 2.3% active; further: nearly all actives have a fitted effect of over 55% in size
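Overnight (16 hr) co-exposure of 2,000 cells/well to 5-fluorouridine and compound at 37 °C preceded detection. Luciferase was quantified via ONE-Glo luminescence; loss of signal denotes inhibition.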
KB-3-1 tox = kills parental KB-3-1 adenocarcinoma cells; KB-3-1 viability, CellTiter-Glo ATP luminescence, 72 h; Potency, µM (titrated, usually from 46.1 µM), hits mostly cytotoxic; 400,000 tested, 1.4% active; AID 1347075; further: nearly all actives have a fitted effect of over 60% in size
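Screening of KB-3-1 cells (DMEM, 10% FBS, phenol-red free) ran from lowest to highest compound concentration; after 72 h at 37 °C viability was read luminescently and curves fitted.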
MCF10A rereplic = induces DNA re-replication in MCF 10a normal breast cells | MCF 10A DNA re-replication, Hoechst nuclear intensity, 48 h | Potency, µM (top dose mostly 46.1 µM), hits mostly activators | 350,000 tested, 2.9% active | AID 624296; further: nearly all actives have a fitted effect of over 50% in size
KB-V1 MDR tox = kills drug-selected multidrug resistant KB-V1 cells; 400,000 tested, 3.4% active; KB-V1 MDR cells viability, CellTiter-Glo, 72 h; Potency, µM (titrated, usually from 46.1 µM), usual class: cytotoxic; further: nearly all actives have a fitted effect of over 60% in size
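qHTS viability screen in drug-selected KB-V1 MDR cells: 72 h compound treatment at 37 degrees C, ATP luminescence end point.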
SW480 rerep = induces DNA re-replication in SW480 colon adenocarcinoma cells | SW480 DNA re-replication, Hoechst DNA content imaging, 48 h | Potency, µM (doses to about 46.1 µM), usual class: activators | 340,000 tested, 1.8% active; further: nearly all actives have a fitted effect of over 55% in size
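Per well, 250 cells were exposed to pinned compound for 48 hr. Nuclear DNA was visualised with Hoechst (40 min, 37 C) and total object intensity recorded by fluorescence scanning.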
Large screens that a line does not name were inactive. The call rests on the fitted dose curve; in most records, active means well fitted curve in the direction sought with a large enough effect; inconclusive means small, poorly fitted or top-dose-only effect, or another doubt; inactive means no such curve, though single readings can be large; an effect the other way counts as inactive or inconclusive.

CCc1ccc(NC(=S)NC2CC3CCCC(C2)N3Cc2cccs2)cc1 (centres undefined)	KB-V1 MDR tox 18µM, SW480 rerep 15µM
O=C(Cn1nnc(-c2ccc(CN3CCOCC3)cc2)n1)Nc1nc(-c2ccccc2)cs1	ELG1 repair inh inconclusive, KB-V1 MDR tox 18µM
COc1cc(C(=O)OCC(=O)Nc2ccc(OC(F)F)cc2)cc(OC)c1OC	none
CCOC(=O)N1CC=C2C(C#N)=C(N)C(C#N)(C#N)[C@H](c3ccc(OC(C)C)c(OCC)c3)[C@H]2C1	ELG1 repair inh 13µM, MCF10A rereplic inconclusive, SW480 rerep inconclusive
CCCN1C(=O)C(O)(C2CC(=O)CC(C)(C)O2)c2ccccc21 (centres undefined)	KB-3-1 tox inconclusive, MCF10A rereplic inconclusive, KB-V1 MDR tox inconclusive, SW480 rerep 16.4µM
CCOC(=O)C(C)N1C(=O)S/C(=C\c2ccc(-c3ccccc3C(=O)O)o2)C1=O (centres undefined)	SW480 rerep inconclusive
O=P(OCC1CCCO1)(OCC1CCCO1)OCC1CCCO1 (centres undefined)	none (no result: ELG1 repair inh)
O=C(/C=C/c1ccco1)Nc1ccc2nn(-c3ccccc3)nc2c1	MCF10A rereplic 7.3µM
O=C(CSc1ncnc2c1oc1ccccc12)Nc1cccc(F)c1	MCF10A rereplic inconclusive
COC(=O)c1ccc(CC(=O)c2nc3ccccc3s2)cc1	ELG1 repair inh inconclusive
COc1cccc(N(CC(=O)Nc2ccc3c(c2)OCO3)S(=O)(=O)c2ccccc2)c1	KB-V1 MDR tox 16µM
COc1ccc(-c2c(-c3cc(OC)cc(OC)c3)n(C)c3ccc(-c4cnc(OC)nc4)cc23)cc1	ELG1 repair inh inconclusive
Cc1cc(S(=O)(=O)Nc2ccc(C(=O)NCCN3CCOCC3)cc2)ccc1F	none (no result: ELG1 repair inh, MCF10A rereplic, SW480 rerep)
Cc1ccc(NC(=O)NCc2c(-n3cccc3)sc3c2CCCC3)c(Cl)c1	none (no result: ELG1 repair inh, MCF10A rereplic, SW480 rerep)
Cc1ccc(NC(=O)Cn2sc3nc(C)cc(C)c3c2=O)c(Cl)c1	ELG1 repair inh inconclusive, MCF10A rereplic 4.6µM, SW480 rerep inconclusive
CCOC(=O)c1ccc(Nc2c(CC)c(C)nc3ncnn23)cc1	MCF10A rereplic inconclusive, KB-V1 MDR tox 23.1µM
CNc1snc(C)c1C(=O)OCC(=O)c1ccc(OC)c(F)c1	KB-V1 MDR tox inconclusive, SW480 rerep inconclusive
CCc1cc(=O)[nH]c(SCCc2ccccc2)n1	KB-3-1 tox 13µM, MCF10A rereplic inconclusive, KB-V1 MDR tox 8.2µM
COc1ccc(/C=C2\CCCC3C2=NN(C(=O)CSc2n[nH]c(N)n2)C3c2ccc(OC)cc2)cc1 (centres undefined)	MCF10A rereplic inconclusive
Cc1cccc(Nc2nc(NC(C)C)nc(Oc3ccc(=O)n(C)n3)n2)c1	ELG1 repair inh inconclusive, KB-V1 MDR tox 8.2µM
CCCc1nnc(NC(=O)c2cn(CC)c3cc(N4CCN(C)CC4)c(F)cc3c2=O)s1	none
CCOc1ccc(C(=O)OCC(=O)N(Cc2ccccc2)Cc2ccccc2)cc1OC	ELG1 repair inh inconclusive, KB-V1 MDR tox 23.1µM
CCOC(=O)c1ccc(-c2ccc(/C=C(\C#N)C(=O)Nc3ccc(C)cc3OC)o2)cc1	none (no result: ELG1 repair inh, MCF10A rereplic, SW480 rerep)
COC(=O)c1cc(-c2c(C)oc3cc(O)ccc3c2=O)c(C)o1	none
COc1ccc(NC(=O)C2CC(=O)N/C(=N/N=C/c3ccccc3)S2)cc1 (centres undefined)	ELG1 repair inh inconclusive
CCN(C(=O)C(C)Sc1nnc(-c2ccncc2)n1C)C1CCCCC1 (centres undefined)	KB-V1 MDR tox 16µM
CCCn1c(=O)c(C(=O)NCc2ccccn2)c(O)c2ccccc21	MCF10A rereplic inconclusive, SW480 rerep inconclusive
COc1ccc(NC(=O)C(=O)NCCc2sc(-c3ccc(Cl)cc3)nc2C)cc1	none (no result: ELG1 repair inh, MCF10A rereplic, SW480 rerep)
Cc1ccc(Cl)cc1N(CC(=O)Nc1cccc(N(C)S(C)(=O)=O)c1)S(C)(=O)=O	ELG1 repair inh inconclusive
CC(C)(C)NC(=S)NCC1CC1	SW480 rerep inconclusive
CCCC(C(=O)NC1CCCC1)N(Cc1cccs1)C(=O)c1snc(C(N)=O)c1N (centres undefined)	ELG1 repair inh inconclusive, KB-V1 MDR tox 2.31µM
C=CCN(CC=C)S(=O)(=O)c1ccc2nc(NC(=O)C3CCCO3)sc2c1 (centres undefined)	KB-3-1 tox inconclusive, MCF10A rereplic inconclusive, KB-V1 MDR tox 8.2µM, SW480 rerep inconclusive
CCNc1nc(Nc2ccc(C)c(Cl)c2)c2cnn(C)c2n1	ELG1 repair inh 9.2µM, SW480 rerep inconclusive
CCN(CC)C(=O)c1cnn(-c2ccccc2)c1NC(=O)c1ccccc1F	KB-V1 MDR tox 4.6µM
